Results on 11 compounds are retold here after PubChem BioAssay (NCI).

Molecules are shown by their SMILES. “And” between values parts separate entries of the source, which are not always exact repeats. Identical values can stand only once. This is part of a sample that, as a whole, favours compounds with a hit. Of some 83,000 tested, about 20% had one in any assay.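 Activity criterion: percent growth below 10, measured after cells in 96-well plates were exposed to a single compound concentration for 48 hours.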 The source made the active and inactive calls.

Among the test systems are DU-145 prostate; K-562 leukemia; MALME-3M melanoma; MDA-MB-231 breast; RXF 393 renal; SF-268 CNS; SF-295 CNS; SF-539 CNS; UACC-257 melanoma; M14 melanoma.
Common to all, as to assay: NCI-60 one-dose screen, 48 h (100 = growth as untreated, 0 = no growth, -100 = all killed)
What all share (conditions): 10 µM unless noted

Consider `O=C(/C=C/c1ccc(F)cc1)Nc1ncc(Cc2ccc(F)cc2)s1`, for which the growth with DU-145 prostate is 33% (inactive); with K-562 leukemia it was 14% (inactive); in the experiment with MALME-3M melanoma, 41.5% (inactive); with MDA-MB-231 breast it was 75.7% (inactive); with RXF 393 renal, 32.1% (inactive); in the experiment with SF-268 CNS it was 52.3% (inactive). Also, the growth was 20.2% (inactive) in the experiment with SF-295 CNS, 22% (inactive) in the experiment on SF-539 CNS, 60.3% (inactive) with UACC-257 melanoma and 19.9% (inactive) in the experiment with M14 melanoma.
In the case of `Cc1ccc(S(=O)(=O)OC[C@@]2(C)CC[C@]3(C)CC[C@]4(C)C(=CC[C@@H]5[C@@]6(C)CCCNC(C)(C)[C@@H]6CC[C@]54C)[C@@H]3C2)cc1`, the growth is -90.7% (active) in the experiment on DU-145 prostate; -39.5% (active) in the experiment on K-562 leukemia; -75.8% (active) in the experiment on MALME-3M melanoma; -85.7% (active) in the experiment with MDA-MB-231 breast; -85.9% (active) with RXF 393 renal; -55.2% (active) in the experiment with SF-268 CNS. Besides, the growth in the experiment with SF-295 CNS is 85.6% (inactive); in the experiment on SF-539 CNS, -93.2% (active); with UACC-257 melanoma, -58.7% (active); in the experiment with M14 melanoma it was -68.5% (active).
As to `CC[C@H](C)[C@H](NC(=O)[C@@H](N)CCC(N)=O)C(=O)N[C@@H](Cc1ccc(O)cc1)C(=O)N[C@@H](CCCCN)C(=O)N[C@@H](CCCCN)C(=O)N[C@@H](Cc1ccc(O)cc1)C(=O)N[C@@H](CCCNC(=N)N)C(=O)N[C@H](C(=O)N[C@@H](Cc1c[nH]c2ccccc12)C(=O)N[C@@H](Cc1ccc(O)cc1)C(=O)N[C@@H](CCCNC(=N)N)C(=O)N[C@@H](CCCCN)C(=O)N[C@@H](C)C(=O)N[C@@H](Cc1c[nH]c2ccccc12)C(=O)N[C@@H](CCCCN)C(=O)N[C@H](C(=O)N[C@@H](CC(C)C)C(=O)NCC(=O)N[C@@H](CCCCN)C(=O)N[C@H](C(N)=O)C(C)C)C(C)C)[C@@H](C)O`, the growth is 6.03% (active) in the experiment with DU-145 prostate; 5.04% (active) in the experiment with K-562 leukemia; -30.6% (active) in the experiment with MALME-3M melanoma; -29.7% (active) with MDA-MB-231 breast; 11.4% (inactive) in the experiment with RXF 393 renal; -29.8% (active) in the experiment on SF-268 CNS. For the same compound, the growth with SF-295 CNS was 34.6% (inactive); with SF-539 CNS, -40.7% (active); in the experiment on UACC-257 melanoma it was 66.2% (inactive); in the experiment with M14 melanoma, -11.8% (active).
For the compound `COc1ccc(-c2cc(=O)c3c(O)cc(O)cc3o2)cc1`, the growth in the experiment with DU-145 prostate was 103% (inactive) and 97.8% (inactive); in the experiment on K-562 leukemia, 91.5% (inactive); with MALME-3M melanoma it was 113% (inactive) and 110% (inactive); with MDA-MB-231 breast, 113% (inactive) and 91.4% (inactive); in the experiment with RXF 393 renal, 121% (inactive) and 116% (inactive); with SF-268 CNS it was 98.5% (inactive) and 99.4% (inactive). Also, the growth with SF-295 CNS was 101% (inactive) and 104% (inactive); in the experiment on SF-539 CNS, 94.5% (inactive) and 105% (inactive); in the experiment with UACC-257 melanoma, 127% (inactive) and 126% (inactive); in the experiment with M14 melanoma, 118% (inactive) and 122% (inactive).
As to `O=C(Nc1ccc(Cl)c(Cl)c1)Nc1ccc(Cl)c(Cl)c1`, the growth in the experiment with DU-145 prostate was -94.8% (active) and 21.1% (inactive); in the experiment on K-562 leukemia, -33.4% (active) and 12.4% (inactive); in the experiment with MALME-3M melanoma, -16.1% (active); in the experiment with MDA-MB-231 breast, -91.1% (active) and 24.1% (inactive); with RXF 393 renal it was -88.2% (active) and 58.8% (inactive); in the experiment on SF-268 CNS, -80.7% (active) and 31.9% (inactive). Further, the growth is -11.8% (active) in the experiment with SF-295 CNS; -83.3% (active) and 51.1% (inactive) with SF-539 CNS; -81.9% (active) and 50% (inactive) in the experiment with UACC-257 melanoma; -85.7% (active) and 33.4% (inactive) in the experiment with M14 melanoma.
Take `COC(=O)c1nc(-c2ccc(C)cc2)oc1S(=O)(=O)c1ccc(Cl)cc1`: the growth in the experiment with DU-145 prostate is 113% (inactive); in the experiment with K-562 leukemia, 9.37% (active); in the experiment on MALME-3M melanoma, 31% (inactive); with MDA-MB-231 breast, 87% (inactive); in the experiment on RXF 393 renal, 120% (inactive); with SF-268 CNS, 97.1% (inactive). The growth with SF-295 CNS is 108% (inactive); in the experiment on SF-539 CNS it was 96.6% (inactive); with UACC-257 melanoma, 100% (inactive); in the experiment with M14 melanoma, 79.7% (inactive).
For `CN(Cc1ccccc1)c1nc(Cl)c(C2CC(c3ccc4c(c3)OCO4)=NN2c2cc(Cl)cc(Cl)c2)s1` (stereo not given), the growth in the experiment on DU-145 prostate was 101% (inactive); in the experiment on K-562 leukemia, 90.2% (inactive); in the experiment on MALME-3M melanoma, 95% (inactive); in the experiment on MDA-MB-231 breast, 101% (inactive); with RXF 393 renal, 109% (inactive); with SF-268 CNS, 94.8% (inactive). Further, the growth with SF-295 CNS was 93.8% (inactive); in the experiment with SF-539 CNS it was 103% (inactive); with UACC-257 melanoma, 106% (inactive); in the experiment on M14 melanoma it was 99.5% (inactive).
In the case of `COc1ccc(/C=C2/C(=O)N=C3N2NC(c2ccccc2)=CN3c2ccccc2)cc1`, the growth with DU-145 prostate was 114% (inactive); with K-562 leukemia, 108% (inactive); with MALME-3M melanoma it was 102% (inactive); in the experiment with MDA-MB-231 breast, 107% (inactive); in the experiment on RXF 393 renal it was 89.7% (inactive); in the experiment on SF-268 CNS, 98.5% (inactive). In addition, the growth is 103% (inactive) in the experiment on SF-295 CNS, 94.8% (inactive) with SF-539 CNS, 108% (inactive) in the experiment on UACC-257 melanoma and 98.3% (inactive) in the experiment on M14 melanoma.
Regarding `Nn1c(-c2ccc(Cl)cc2)nc2c(-c3ccc(Cl)cc3)nc3ccc(Cl)cc3c2c1=O`, the growth with DU-145 prostate is -32.5% (active); with K-562 leukemia, 18.5% (inactive); in the experiment with MALME-3M melanoma it was 10.1% (inactive); with MDA-MB-231 breast it was 36.6% (inactive); with RXF 393 renal, 1.11% (active); with SF-268 CNS it was 14.8% (inactive). In addition, the growth in the experiment on SF-295 CNS was 22.6% (inactive); in the experiment with SF-539 CNS, 14.1% (inactive); in the experiment on UACC-257 melanoma it was 3.36% (active); in the experiment on M14 melanoma it was -0.438% (active).
On to `O=C1/C(=C/c2ccccc2)CN(C(=O)C(Cl)Cl)C/C1=C\c1ccccc1`, for which the growth in the experiment with DU-145 prostate is -14.3% (active); in the experiment with K-562 leukemia, 2.57% (active); in the experiment with MALME-3M melanoma, -38.5% (active); in the experiment on MDA-MB-231 breast, -3.43% (active); with RXF 393 renal it was -35.2% (active); in the experiment on SF-268 CNS, 35.7% (inactive). The growth in the experiment with SF-295 CNS is -1.45% (active); in the experiment on SF-539 CNS, -14.9% (active); in the experiment with UACC-257 melanoma, 25% (inactive); in the experiment with M14 melanoma, -27.6% (active).
Take `COc1cc(C=O)ccc1Oc1ccc([N+](=O)[O-])cc1[N+](=O)[O-]`: the growth with DU-145 prostate is 110% (inactive); in the experiment on K-562 leukemia, 97.3% (inactive); in the experiment with MALME-3M melanoma, 114% (inactive); with MDA-MB-231 breast, 104% (inactive); in the experiment with RXF 393 renal, 111% (inactive); in the experiment with SF-268 CNS it was 102% (inactive). Moreover, the growth was 108% (inactive) in the experiment on SF-295 CNS, 107% (inactive) with SF-539 CNS, 90% (inactive) with UACC-257 melanoma and 102% (inactive) in the experiment on M14 melanoma.
